Records with an inconclusive call do not appear. Activity calls are given as the source filed them. Rule for the calls: active = hit-call score of the fitted dose curve at least 0.9, where 1 is the maximum; inconclusive = response in the unintended direction; inactive = score below 0.9.
Read-out: glucuronosyltransferase (UGT1A1), UGT1A1 (gene 54658)
Experiment: CLD_UGT1A1_24hr: CellzDirect (CLD) Gene Expression Assay for glucuronosyltransferase (UGT1A1) at 24 hours (AID 2283696)
Procedure: CLD_24hr is a cell-based, multiplexed-readout assay that uses hepatocyte, a human liver primary cell, with measurements taken at 24 hours after chemical dosing in a 96-well plate.CLD_UGT1A1_24hr is one of 16 assay component(s) measured or calculated from the CLD_24hr assay. It is designed to make measurements of mRNA induction, a form of inducible reporter, as detected with chemiluminescence signals by Quantitative Nuclease Protection Assay (qNPA) technology.Data from the assay component CLD_UGT1A1_24hr was analyzed at the endpoint, CLD_UGT1A1_24hr, in the positive analysis fitting direction relative to DMSO as the negative control and baseline of activity. Using a type of inducible reporter, gain-of-signal activity can be used to understand changes in the reporter gene as they relate to the gene UGT1A1. Furthermore, this assay endpoint can be referred to as a primary readout. To generalize the intended target to other relatable targets, this assay endpoint is annotated to the transferase intended target family, where subfamily is glucuronosyltransferase.
Human hepatocyte cultures were treated daily for two consecutive days with fresh dosing solutions containing appropriate concentrations of the 320 ToxCast chemicals (chemical identities were blinded to CellzDirect and other ToxCast collaborators), vehicle control (0.2% DMSO), and positive control inducers as summarized in Table 1. Due to the large number of treatment groups and chemicals examined, the ToxCast chemicals were divided into two groups (spanning two independent cultures of hepatocytes from separate donor preparations (Hu778: ToxCast plates 1 and 2; Hu776: ToxCast plates 3 and 4). Each preparation of human hepatocyte cultures was treated with respective vehicle control, medium only control, set of six positive controls/reference chemicals for the five hepatic receptor pathways, and a subset of eight of the ToxCast chemicals (indoxacarb, pyrithiobac-sodium, norflurazon, cyhalofop-butyl, methomyl, thiram, acetochlor, and propiconazole). These replicate data, coupled with internal replicates designed within the blinded ToxCast chemical library, provided additional data to evaluate interindividual differences between hepatocyte preparations and their potential impact on chemical profiles.Cell morphology and integrity were evaluated using phase-contrast microscopy as an indicator of hepatocyte cell health (Tyson & Green, 1987). Cultures for each treatment group (i.e., media, vehicle [0.2% DMSO], positive control inducers [multiple concentrations], and the ToxCast chemicals [multiple concentrations]) were observed and cell morphology was assessed relative to vehicle control cultures at each harvest time point (0, 6, 24, or 48 h). […] Images were evaluated at the conclusion of the study to assess changes in cell integrity and account for the effects of chemical exposure on uncharacteristic changes in concentration-dependent gene expression profiles. The results from these determinations of apparent cytotoxicity were annotated (yes/no) alongside the corresponding qNPA data for reference.At the conclusion of each treatment period, hepatocyte cultures (96-well) were washed with 1 volume of HBSS, lysed by addition of 25 ul ArrayPlate lysis buffer (HTG, Tucson, AZ), and 70 ul/well of Denaturation Oil, denatured by incubation at 95C for 10 min, and frozen at approximately -70C until analysis by nuclease protection assay (qNPA) (Roberts et al., 2007). For qNPA analysis, cell lysates were thawed at 50C for approximately 30 min, qNPA probes were added, and samples were incubated at 95C for 10 min to begin the detection process by denaturing the target RNA, dissociating the duplexes and secondary structure hybridization. At the conclusion of the hybridization period, S1 nuclease reagent was added to each sample to digest all nonprotected nucleotides at 50C for 60-90 min. […]

SMILES	outcome	AC50
C#CCN1C(=O)COc2cc(F)c(N3C(=O)C4=C(CCCC4)C3=O)cc21	inactive	–
CCS(=O)(=O)c1cccnc1S(=O)(=O)NC(=O)Nc1nc(OC)cc(OC)n1	inactive	–
COc1nn(CSP(=S)(OC)OC)c(=O)s1	inactive	–
Cc1[nH]c(=O)n(C(C)(C)C)c(=O)c1Cl	inactive	–
Clc1ccccc1-c1nnc(-c2ccccc2Cl)nn1	inactive	–
COP(=S)(OC)Oc1ccc(SC)c(C)c1	inactive	–
O=C(O)CCCOc1ccc(Cl)cc1Cl	inactive	–
CC1(C)C(C=C(Cl)Cl)C1C(=O)OC(C#N)c1ccc(F)c(Oc2ccccc2)c1 (stereo not given)	inactive	–
CCOCN(C(=O)CCl)c1c(C)cccc1CC	inactive	–
CNC(=O)/C=C(\C)OP(=O)(OC)OC	inactive	–
CC(C)(C)C(O)C(Oc1ccc(Cl)cc1)n1cncn1 (stereo not given)	–	6.66 µM (active)
COC(=O)c1ccccc1S(=O)(=O)NC(=O)Nc1nc(C)nc(OC)n1	inactive	–
COc1cc(OC)nc(NC(=O)NS(=O)(=O)c2cc(NC=O)ccc2C(=O)N(C)C)n1	inactive	–
CCOC1Oc2ccc(OS(C)(=O)=O)cc2C1(C)C (stereo not given)	inactive	–
C[C@H]1[C@H](c2ccc(Cl)cc2)SC(=O)N1C(=O)NC1CCCCC1	inactive	–
CC(C)OC(=O)Nc1cccc(Cl)c1	–	20 µM (active)
CCC(C)(NC(=O)c1cc(Cl)c(C)c(Cl)c1)C(=O)CCl (stereo not given)	inactive	–
O=[N+]([O-])c1c(Cl)c(Cl)c(Cl)c(Cl)c1Cl	inactive	–
CCN(CC)C(=O)SCc1ccc(Cl)cc1	inactive	–
CCc1ccc(C(=O)NN(C(=O)c2cc(C)cc(C)c2)C(C)(C)C)cc1	–	4.06 µM (active)

SMILES	outcome	AC50
COC(=O)c1ccccc1S(=O)(=O)NC(=O)N(C)c1nc(C)nc(OC)n1	inactive	–
ClC1C(Cl)C(Cl)C(Cl)C(Cl)C1Cl (stereo not given)	inactive	–
O=[N+]([O-])/N=C1\NCCN1Cc1ccc(Cl)nc1	inactive	–
O=C(O)COc1ccc(Cl)cc1Cl	inactive	–
CN1CSC(=S)N(C)C1	inactive	–
CCC(C)Nc1c([N+](=O)[O-])cc(C(C)(C)C)cc1[N+](=O)[O-] (stereo not given)	inactive	–
CC(C)(C)C(O)/C(=C\c1ccc(Cl)cc1Cl)n1cncn1 (stereo not given)	inactive	–
CNC(=O)Oc1ccccc1OC(C)C	inactive	–
OCCOc1ccccc1	inactive	–
COP(=O)(OC)OC=C(Cl)Cl	inactive	–
CCOc1nc(NC)nc(NC(=O)NS(=O)(=O)c2ccccc2C(=O)OC)n1	inactive	–
Cc1cc(C)nc(NC(=O)NS(=O)(=O)c2ccccc2C(=O)OC2COC2)n1	inactive	–
CNC(=O)Oc1cccc(N=CN(C)C)c1	inactive	–
O=S1OCC2C(CO1)C1(Cl)C(Cl)=C(Cl)C2(Cl)C1(Cl)Cl (stereo not given)	inactive	–
O=C(O)C(F)(F)C(F)(F)C(F)(F)C(F)(F)C(F)(F)C(F)(F)C(F)(F)F	inactive	–
O=C(NC(=O)c1c(F)cccc1F)Nc1ccc(OC(F)(F)C(F)OC(F)(F)F)c(Cl)c1 (stereo not given)	inactive	–
O=S(=O)(O)C(F)(F)C(F)(F)C(F)(F)C(F)(F)C(F)(F)C(F)(F)C(F)(F)C(F)(F)F	inactive	–
CC(C)N(C(=O)COc1nnc(C(F)(F)F)s1)c1ccc(F)cc1	inactive	–
CCC(C)(C)C(=O)OC1=C(c2ccc(Cl)cc2Cl)C(=O)OC12CCCCC2	inactive	–
Oc1ccc(Cl)cc1Cc1ccccc1	inactive	–

Reference: PubChem BioAssay (EPA / NIEHS)
